Screens: PubChem BioAssay, National Center for Advancing Translational Sciences (NCATS)
Shown are actives, neighbours in structure and some others; about 15% of the full set was active somewhere.
VP16 counter: VP16 counterscreen qHTS for inhibitors of ROR gamma transcriptional activity; Drosophila S2 Gal4-VP16 UAS-luciferase, luminescence, 20 h; Potency, µM (doses to about 53.6 µM), for inactives: top-dose activity, negative = inhibition, most hits filed as inhibitors; 310,000 tested, 3.5% active;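 further: Gal4-VP16 expression switched on by copper sulfate through the metallothionein promoter; nearly all actives have a fitted effect of over 50% in size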
DT40 TDP1 no CPT: qHTS for Inhibitors of human tyrosyl-DNA phosphodiesterase 1 (TDP1): qHTS in cells in absence of CPT | DT40 Tdp1-/- hTDP1 cells, no CPT, ATP luminescence, 48 h | 420,000 tested, 15% active | Potency, µM (series often up to 46.2 µM), for the others: top-dose activity change, negative = growth inhibition, most hits filed as inhibitors; further: nearly all actives have a fitted effect of over 55% in size
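Chicken DT40 Tdp1-/- cells stably complemented with human TDP1 were seeded at 400 cells/well with DMSO in place of 20 nM camptothecin. After compound pinning, cells grew at least 48 hr at 37 °C; viability read by CellTiter-Glo luminescence.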
DT40 TDP1 CPT: qHTS for Inhibitors of human tyrosyl-DNA phosphodiesterase 1 (TDP1): qHTS in cells in presence of CPT | chicken DT40 Tdp1-/-;hTDP1 cells + 20 nM CPT, ATP luminescence, 48 h | Potency, µM (highest dose often 46.2 µM), for the others: at the highest dose activity change, negative = growth inhibition, hits mostly inhibitors | 420,000 tested, 12% active | AID 686979, 2013; further: nearly all actives have a fitted effect of over 55% in size
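Chicken DT40 Tdp1-/- cells stably complemented with human TDP1 were seeded at 400 cells/well in medium containing 20 nM camptothecin, exposed to pin-transferred compounds, and grown at 37 °C for at least 48 hr. Viability was read as ATP luminescence.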
RORg inh: qHTS for inhibitors of ROR gamma transcriptional activity; Nuclear receptor ROR-gamma (Mus musculus), P51450; Drosophila S2 Gal4-RORgamma UAS-luciferase reporter, 20 h; Potency, µM (doses to about 53.6 µM), for inactives: at the top dose activity change, negative = inhibition, usual class: inhibitors; 310,000 tested, 5.4% active; AID 2551, 2010; further: nearly all actives have a fitted effect of over 60% in size
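Luciferase reporter read in Schneider cells carrying Gal4-RORγ (mouse) and UAS-Photinus luciferase; cells given compound 1 h before 700 uM copper sulfate induction, then incubated 20 h at ambient temperature.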
ELG1 repair inh: qHTS screen for small molecules that inhibit ELG1-dependent DNA repair in human embryonic kidney (HEK293T) cells expressing luciferase-tagged ELG1. Potency, µM (highest dose often 46.1 µM), for the others: top-dose activity change, negative = inhibition, most hits filed as inhibitors. AID 504467, 2011. 330,000 tested, 2.3% active. HEK293T ELG1-luciferase reporter, luminescence, 16 h; DNA damage induced by 5-fluorouridine; further: nearly all actives have a fitted effect of over 55% in size
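Cells (2,000 per well) received 5-fluorouridine plus test compound or DMSO and were incubated 16 hr at 37 °C, 5% CO2. Luciferase activity was read by luminescence 30 min after ONE-Glo addition; signal suppression marked inhibition of damage-induced ELG1 function.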
12-LOX inh: Primary qHTS assay for inhibitors of human arachidonate 12S-lipoxygenase (ALOX12): Round 2; purified 12hLO, xylenol orange hydroperoxide absorbance; Potency, µM (titrated, usually from 108 µM), for the others: top-dose activity change, negative = inhibition, hits mostly inhibitors; Polyunsaturated fatty acid lipoxygenase ALOX12 (Homo sapiens), P18054; 580,000 tested, 1.1% active
Target sequence (P18054 whole entry, looked up): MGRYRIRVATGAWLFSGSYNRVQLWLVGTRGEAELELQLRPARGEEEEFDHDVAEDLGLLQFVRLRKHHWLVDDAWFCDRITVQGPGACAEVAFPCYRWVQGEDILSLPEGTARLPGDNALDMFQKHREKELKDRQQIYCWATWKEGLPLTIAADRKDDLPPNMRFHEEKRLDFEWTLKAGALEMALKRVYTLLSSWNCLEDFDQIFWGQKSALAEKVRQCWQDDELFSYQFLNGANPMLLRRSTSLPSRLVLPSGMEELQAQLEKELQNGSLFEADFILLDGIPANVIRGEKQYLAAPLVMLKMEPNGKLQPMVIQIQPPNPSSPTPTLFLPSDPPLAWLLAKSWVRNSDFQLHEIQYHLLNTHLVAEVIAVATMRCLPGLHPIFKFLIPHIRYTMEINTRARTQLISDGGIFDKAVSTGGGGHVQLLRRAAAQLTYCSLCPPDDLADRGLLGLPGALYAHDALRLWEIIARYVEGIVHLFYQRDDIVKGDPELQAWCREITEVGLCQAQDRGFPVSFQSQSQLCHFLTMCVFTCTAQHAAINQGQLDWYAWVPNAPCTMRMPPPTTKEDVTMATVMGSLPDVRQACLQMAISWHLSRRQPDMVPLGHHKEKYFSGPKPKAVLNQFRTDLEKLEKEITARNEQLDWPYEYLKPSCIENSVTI
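Purified human 12hLO at 150 nM in 25 mM Hepes, 0.01% Triton X-100, pH 7.0, preincubated 15 min at room temperature with compound. Reaction started with 40 uM arachidonic acid, 30 min at room temperature. Hydroperoxide measured by Fe-xylenol orange, 573/405 nm absorbance ratio.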
Numbers without * were called inactive; u = inconclusive; x = no result shown; [ ] = dose if it differs, or a comment. The call rests on the fitted dose curve; in most records, active means well fitted curve in the direction sought with a large enough effect; inconclusive means small, poorly fitted or top-dose-only effect, or another doubt; inactive means no such curve, though single readings can be large; an effect the other way counts as inactive or inconclusive. On the % scale 0 is the no-effect control and ±100 the full control effect; potency means the concentration at half of the fitted maximal effect.

SMILES	VP16 counter	DT40 TDP1 no CPT	DT40 TDP1 CPT	RORg inh	ELG1 repair inh	12-LOX inh
Cc1ccc(-c2nc(N)nc(N)n2)c(C)c1	x	-4.5%	3.3%	x	5.6%	16.2%
CCOCCCn1c(=S)[nH]c2cc(C(=O)N3CCOCC3)ccc2c1=O	-5.1%	8.5%	-0.4%	-9.3%	-3.7%	-15.9%
CC1(C)CC(=O)c2cc(-c3nc(-c4ccc(Cl)cc4)cs3)c(=O)[nH]c2C1	x	0.5%	u	x	x	-17.8%
COC(=O)c1ccn(Cc2ccccc2Br)n1	x	x	x	x	x	15.0%
Cc1cc(C)nc(/N=C(\N)Nc2cccc(OCc3ccccc3)c2)n1	-21.3%	11.6µM*	16.4µM*	-36.7%	20.6µM*	u
Cc1c(C(=O)Nc2ccc(F)c(Cl)c2)oc2ccc(S(=O)(=O)N(C)C3CCCCC3)cc12	x	14.6µM*	23.1µM*	x	x	-8.1%
COC(=O)C1=C(C)N(Cc2ccccc2)C(=NCc2ccccc2)N[C@H]1c1cccc(C(F)(F)F)c1	x	5.8µM*	5.8µM*	x	26.8%	x
Cc1oc(-c2ccccc2Cl)nc1CS(=O)(=O)CC(=O)NC(C)CCc1ccccc1 (configuration not stated)	x	u	16.4µM*	x	x	-12.6%
COc1ccc(-c2sc(NC(=O)c3ccc(C)cc3)nc2-c2ccc([N+](=O)[O-])cc2)cc1	-0.1%	u	23.1µM*	-13.4%	-9.7%	u
C/C(=N\Nc1ccc([N+](=O)[O-])cc1)c1cccc(N)c1	1.1%	20.6µM*	u	u	8.1%	u
N#Cc1c(N2CCCC(O)C2)nc(N)c2c(N)nc3c(c12)CC(=O)N3C12CC3CC(CC(C3)C1)C2 (configuration not stated)	u	18.4µM*	16.4µM*	3.98µM*	u	-6.4%
O=C(c1ccccc1F)N1CCCC2(C1)C(=NC1CCCCC1)NC(=O)N2c1cccnc1 (configuration not stated)	x	x	x	x	x	43.7%
CC1=NS(=O)(=O)N(C)C=C1C(=O)OCc1nc(-c2ccc3c(c2)OCO3)no1	x	x	x	x	x	6.6%
CC(C)N1C(=O)[C@@H]2[C@@H](CCN2C(=O)CC(C)(C)CC(=O)O)N(Cc2cccc(F)c2)C1=O	x	x	x	x	x	12.6%
C[C@H](NC(=O)c1nc[nH]c1C(=O)NC1CCN(C(=O)OC(C)(C)C)CC1)C(=O)OCc1ccccc1	u	u	u	14.1µM*	3.7%	4.7%
O=C(COc1ccccc1)NCCC1CCN(C(=O)Nc2cc(F)cc(F)c2)CC1	x	x	x	x	x	27.3%
Cn1cc(-c2ccc3c(n2)CN(CCOc2ccccc2)C(=O)CO3)cn1	x	x	x	x	x	0.0%[176 µM]
Cc1ccc(/C=C/C(=O)OC(C)C(=O)Nc2ccc(Cl)cn2)o1 (configuration not stated)	19.9%	16.4µM*	13µM*	58.9%	-0.8%	u
Cc1ccc(NC(=O)Cn2sc3nc(C)cc(C)c3c2=O)c(Cl)c1	u	2.91µM*	2.91µM*	u	u	2µM*
CN(CCc1ccccn1)C(=O)CCc1ccc2c(c1)CN(S(C)(=O)=O)CCO2	x	x	x	x	x	25.4%
Cc1cc(C)c2oc(-c3cccc(NC(=O)CC(C)C)c3)nc2c1	x	x	x	x	x	-40.7%
CCOC(=O)c1oc2cccc(OCC(O)CNC(C)C)c2c1C (configuration not stated)	15.8µM*	u	20.6µM*	-38.5%	20.8%	0.0%
Cc1ccc(S(=O)(=O)N2CCCC2c2ccccc2)cc1 (configuration not stated)	x	x	x	x	x	8.5%
C/C(=N/NC(=O)CN(c1ccccc1)S(=O)(=O)c1ccccc1)c1ccccc1O	0.794µM*	9.2µM*	18.4µM*	0.708µM*	13µM*	0.1%
CC(=O)N1CC(C)Sc2ccc(S(=O)(=O)NCc3ccc(Cl)cc3)cc21 (configuration not stated)	u	u	u	u	-12.5%	-1.4%
SMILES	VP16 counter	DT40 TDP1 no CPT	DT40 TDP1 CPT	RORg inh	ELG1 repair inh	12-LOX inh
O=c1c2[nH]c3ccccc3c2ncn1CCC1=CCCCC1	-3.2%	-7.5%	-2.8%	44.5%	u	-18.0%
CC(C)(C)c1ccc(-n2ncc3c2CCCC3NC(=O)C2(C(N)=O)CC2)cc1 (configuration not stated)	2.51µM*	1.84µM*	5.8µM*	u	u	0.0%
O=C1NC2(CCN(C(=O)CCc3cccnc3)CC2)CC1c1ccccc1 (configuration not stated)	x	x	x	x	x	48.3%
Nc1nc(CN2CCN(c3ccccc3F)CC2)nc(Nc2ccc3c(c2)OCCO3)n1	-13.2%	u	u	-28.3%	23.1µM*	7.9%
CCOc1ccc(CCNC(=O)c2cc3cccc4c3n2CCS4)cc1	x	u	9.2µM*	x	x	u
Cc1ccc2nc(-c3ccc(NC(=O)COc4ccccc4)cc3)sc2c1	x	-12.9%	-11.4%	x	x	-20.3%
COCCCNC(=O)[C@@H](C)N1Cc2ccc(-c3cccc(F)c3)nc2C1=O	x	x	x	x	x	5.7%
O=C(NCC1CCN(C2CC2)C1)Nc1ccc(Cl)cc1 (configuration not stated)	x	x	x	x	x	4.9%
Cc1cc2cc(C(=O)N3CCc4c([nH]c5ccccc45)C3c3ccccn3)ccc2o1 (configuration not stated)	-3.4%	18.4µM*	u	12.9%	u	0.0%
CCOC(=O)c1[nH]c2ccccc2c1NC(=O)CCN1CCC(C(N)=O)CC1	x	x	x	x	x	-7.3%
c1ccc(COc2ncnc3c2ncn3CCCN2CCN(c3ccccn3)CC2)cc1	x	16.4µM*	u	x	x	-2.7%
CN(C)CC(O)COc1cccc(OCC(O)CN(C)C)c1 (configuration not stated)	-5.5%	-2.9%	14.1%	5.6%	15.6%	0.0%
COc1ccccc1NS(=O)(=O)c1cc(NC(=O)C(C)(C)C)ccc1N1CCOCC1	x	-22.6%	u	x	u	-18.6%
O=C(OC1C=CC2COC1O2)c1ccccc1 (configuration not stated)	x	x	x	x	x	1.1%
COc1ccc(NC(=O)CSc2nnc(NC(=O)Nc3ccc(OC)cc3)s2)cc1	x	-0.9%	-15.5%	x	x	-18.8%
Cc1csc(NC(=O)c2nc(-c3ccccc3)n(-c3ccccc3)n2)n1	u	u	u	u	14.6µM*	-13.7%
Clc1ccc(-c2csc3ncnc(NCCN4CCOCC4)c23)cc1	-10.0%	13µM*	18.4µM*	-1.3%	18.4µM*	-2.8%
O=C(NCc1cccs1)c1cc(-c2ccccc2)nc2ccccc12	1.3%	20.6µM*	23.1µM*	9.7%	u	-2.5%
